AmpC no deterg: blocks E. coli AmpC beta-lactamase in detergent-free assay; P00811; AmpC nitrocefin hydrolysis, absorbance 480 nm, 0.0001% Triton; Potency, µM (series often up to 57.1 µM), actives largely listed as inhibitors; actives 0.52% (n = 330,000); also: nearly all actives have a fitted effect of over 20% in size
Target sequence (P00811 whole entry, looked up): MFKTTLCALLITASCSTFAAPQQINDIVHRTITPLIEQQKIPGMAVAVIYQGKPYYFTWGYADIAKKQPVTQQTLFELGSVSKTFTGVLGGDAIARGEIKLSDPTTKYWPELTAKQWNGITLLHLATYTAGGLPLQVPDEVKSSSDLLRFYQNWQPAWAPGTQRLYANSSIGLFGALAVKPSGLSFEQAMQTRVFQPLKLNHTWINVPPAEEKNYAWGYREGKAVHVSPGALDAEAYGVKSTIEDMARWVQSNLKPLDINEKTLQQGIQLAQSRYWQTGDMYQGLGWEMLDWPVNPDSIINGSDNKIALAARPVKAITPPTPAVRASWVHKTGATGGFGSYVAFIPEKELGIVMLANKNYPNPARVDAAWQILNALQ
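AmpC (5.3 nM in the dispensed reagent) in 20 mM phosphate pH 7.0 with 0.01% (detergent screen) or 0.0001% Triton X-100 was preincubated with compounds for 15 min at room temperature. Nitrocefin was then added from an 800 uM solution, and hydrolysis was followed at 480 nm.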
AmpC inh detg: blocks E. coli AmpC beta-lactamase in detergent assay; P00811; AmpC hydrolysis of nitrocefin, absorbance 480 nm, 0.01% Triton; Potency, µM (doses to about 114 µM), most hits filed as inhibitors; actives 0.041% (n = 370,000); also: nearly all actives have a fitted effect of over 25% in size
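20 mM phosphate pH 7.0 + 0.01% (detergent screen) or 0.0001% Triton X-100; 5.3 nM AmpC reagent; cpd preinc 15 min RT; nitrocefin (800 uM stock) to start; A480 q20 s × 4 min; Activity was normalised to no-enzyme and no-compound control wells.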
Sm TGR block: S. mansoni TGR enzyme inhibition | Q962Y6 | purified TGR, DTNB reduction, TNB absorbance 405 nm | Potency, µM (doses to about 114 µM), hits mostly inhibitors | actives 3% (n = 360,000) | AID 485364; also: nearly all actives have a fitted effect of over 60% in size
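TGR 20 nM + NADPH 100 uM (dispensed conc.), cpd preinc 15 min RT; start with NADPH (500 uM addition) then DTNB (15 mM addition). Kinetic TNB absorbance, 405 nm filter. Four-parameter Hill fit across titration.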
Large screens that a line does not name were inactive. An excerpt weighted towards active compounds, which were near 3.3% of everything screened. Calls follow the shape of the dose curve; as a rule, active = well fitted curve in the direction sought with a large enough effect; inconclusive = small, poorly fitted or top-dose-only effect, or another doubt; inactive = no such curve, though single readings can be large; an effect the other way counts as inactive or inconclusive.

Clc1ccc(C2=Nc3cc(Cl)ccc3OC2)cc1	none
CCOC(=O)c1c(Oc2ccc(C(C)=O)cc2)nnc(-c2ccccc2)c1-c1ccccc1	none (no result: AmpC no deterg)
c1ccc(CNc2nc3ccccc3c3nc(-c4ccccc4)nn23)cc1	none (no result: AmpC no deterg)
COc1ccccc1CNC(=O)c1cc(Sc2cccc(Cl)c2)nc2ccccc12	none (no result: AmpC no deterg)
Cc1ccc(S(=O)(=O)/N=C(/Sc2ccccc2C(=O)O)c2ccccc2)cc1	Sm TGR block 35.5µM
O=C(CSc1ccc(-c2ccccn2)nn1)NCc1ccc(Cl)cc1	none
COc1ccc(-c2noc(CCC(=O)NCCc3ccccc3)n2)cc1	none
CS(=O)c1ccccc1COC(=O)Nc1ccc(Cl)cc1 (stereo not drawn)	AmpC no deterg 6.3µM
O=C(O)CSC1CC(=O)N(c2ccc(Br)cc2)C1=O (stereo not drawn)	Sm TGR block 44.7µM
Cc1ccc2[nH]c(=O)c3cc(C(=O)NCc4cccc(Cl)c4)sc3c2c1	none (no result: AmpC no deterg)
COc1ccc(-c2cn3c(n2)sc2cc(C(=O)NCCCN4CCCCCC4)ccc23)cc1	none (no result: AmpC no deterg)
Cc1ccc2onc(CNC(=O)N3CCN(c4cccc(C)c4C)CC3)c2c1	none (no result: AmpC no deterg)
Cc1cc(C(=O)Cn2ncc(Cl)c(Cl)c2=O)c(C)n1CC(F)(F)F	Sm TGR block 45µM
Cc1ccc(-n2c(=O)c3c(cnn3C)n(CC(=O)Nc3c(C)cccc3C)c2=O)cc1	none (no result: AmpC no deterg)
O=C(O)CCc1ccc(-c2ccccc2)n1Cc1ccco1	Sm TGR block 32µM
COc1ccc(Nc2ncc3c(n2)CCN(Cc2cccc(F)c2F)C3)c(OC)c1	none (no result: AmpC no deterg)
Cc1cccc(NC(=S)NCc2ccco2)c1C	none
COc1ccc(N(C(=O)c2ccccc2)S(=O)(=O)c2ccc3c(c2)n(C)c(=O)n3C)cc1	none (no result: AmpC no deterg)
CCc1nn(CC(=O)NCCCOC)c(=O)c2cc3occc3n12	none (no result: AmpC no deterg)
COc1ccc2cc3cc(C(=O)N4CCN(c5ccccc5F)CC4)oc3nc2c1	none (no result: AmpC no deterg)
COc1cc(O)c(C(=O)O)c(-c2cc(O)c(O)cc2C)c1	Sm TGR block 0.16µM
CCc1ccc(S(=O)(=O)NCc2nc3cccnc3n2Cc2ccccc2Cl)cc1	none (no result: AmpC no deterg)
O=C(c1cccc([N+](=O)[O-])c1)N1c2nc(-c3ccco3)nn2C2(CCCCC2)[C@@H]2CCCC[C@@H]21	Sm TGR block inconclusive (no result: AmpC no deterg)
CN(/N=C/c1cc([N+](=O)[O-])ccc1O)c1ccccc1	none
CCN(CC)C(=O)N[C@H]1C[C@@H]2c3cccc4[nH]cc(c34)C[C@H]2N(C)C1	none
O=C(NCc1cccnc1)/C(=C\c1ccc(-c2ccc(Br)cc2)o1)S(=O)(=O)c1ccccc1	Sm TGR block 50µM
COc1cc(/C=C/C(=O)OCN2C(=O)c3ccccc3C2=O)ccc1OC(F)F	none
COc1ccc2nc(-c3ccco3)c(-c3ccco3)nc2c1	AmpC inh detg inconclusive, Sm TGR block 3.55µM
CN(C)c1ccc(N2C(=O)CC(Nc3ccc(N4CCOCC4)cc3)C2=O)cc1 (stereo not drawn)	AmpC inh detg inconclusive, Sm TGR block inconclusive
COC(=O)C1C=C2c3cccc4[nH]cc(c34)CC2N(C)C1 (stereo not drawn)	Sm TGR block 10µM
O=C(CSc1nnc(-c2ccco2)o1)c1ccccc1	AmpC inh detg inconclusive, Sm TGR block 25µM
COc1ccc(-c2noc(CCC(=O)NCCN(C)Cc3ccccc3)n2)cc1	Sm TGR block 89µM (no result: AmpC no deterg)
CC(=O)Nc1ccc(NC(=O)CSc2cn(CC(=O)N(C(C)C)C(C)C)c3ccccc23)cc1	none (no result: AmpC no deterg)
Cc1cc(C)c(NC(=O)CS)c(Cl)c1	Sm TGR block inconclusive
COc1ccc(/C=N/NC(=O)CCOc2ccccc2C)cc1OC	none
Cc1ccccc1NC(=S)NC(=O)C1CCCCC1	Sm TGR block 14µM
COc1ccc(/C=C/C(=O)OCn2c(SC)nnc(C)c2=O)cc1OC	Sm TGR block 28µM
Cc1ccc(NCCC(=O)c2ccccc2)cc1Cl	none
Cc1ccc(S(=O)(=O)N2CCCN(Cc3nc4ccccc4c(=O)[nH]3)CC2)cc1	AmpC inh detg inconclusive, Sm TGR block 44.7µM
CCCCNC(=O)Oc1cc(CCl)on1	AmpC inh detg inconclusive
CC12CN3CC(c4ccccc4)(CN(C1)C3c1ccc(Cl)cc1)C2=O (stereo not drawn)	none (no result: AmpC no deterg)
Cn1c(=O)c2c(-c3ccccc3Cl)n(Cc3ccc(Cl)cc3)cc2n(C)c1=O	none (no result: AmpC no deterg)
COc1ccc(NC(=O)CN2CCN(Cc3ccccc3)S2(=O)=O)c(OC)c1	none (no result: AmpC no deterg)
O=C(NC(=S)Nc1ccccc1CO)C1CCCCC1	none (no result: AmpC inh detg, Sm TGR block)
COc1ccc2nc3cccc(OC)c3nc2c1	Sm TGR block 20µM
